This note sets out measurements from PubChem BioAssay.

Usually inhibition stands for the share of the control response that was lost under treatment.

Molecules are shown by their SMILES. Values without a mark were called inactive. The rule behind the calls is not given here.

For the assay, the target named is Pantothenate synthetase (Mycobacterium tuberculosis (strain ATCC 25618 / H37Rv)) (UniProt P9WIL5). Nature of the assay: Coupled enzyme confirmation of inhibitors against recombinant Mtb PanC (AID 375).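 Note: 0% = full reaction with vehicle and 100% = no enzyme background.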 Particulars: coupled enzyme assay; at 10 µM, hits give high values.
Pantothenate synthetase (Mycobacterium tuberculosis (strain ATCC 25618 / H37Rv)), sequence (P9WIL5 whole entry, looked up): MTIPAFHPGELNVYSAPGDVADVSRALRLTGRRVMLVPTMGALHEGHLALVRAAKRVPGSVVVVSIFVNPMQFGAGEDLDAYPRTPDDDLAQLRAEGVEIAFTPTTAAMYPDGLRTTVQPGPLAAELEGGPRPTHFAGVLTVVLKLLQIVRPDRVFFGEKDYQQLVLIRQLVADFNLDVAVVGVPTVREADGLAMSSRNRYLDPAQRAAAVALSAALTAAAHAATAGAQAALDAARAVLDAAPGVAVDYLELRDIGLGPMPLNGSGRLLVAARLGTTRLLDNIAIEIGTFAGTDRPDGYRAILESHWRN
Consider `CCn1c2ccccc2c2cc(NC(=O)Cc3ccc(S(=O)(=O)N4CCOCC4)s3)ccc21`, for which the inhibition was 0%.

In the case of `CC(Oc1ccccc1)C(=O)NC1CCN(Cc2ccccc2)CC1` (centres undefined), the inhibition is 7%.

As to `CCCCN(C)C(=O)c1ccc(CS(=O)(=O)c2ccccc2C)o1`, the inhibition was 2%.

Turning to `Cc1cccc(-c2cc3nc4c(c(N5CCC6(CC5)OCCO6)n3n2)CCCC4)c1`, the inhibition is 4%.

In the case of `FC(F)Oc1ccc(-c2csc(Cc3nnc4n3CCCCC4)n2)cc1`, the inhibition is 0%.

Turning to `CCC1CCCCN1S(=O)(=O)c1ccc(C(=O)Nc2nnc(-c3ccccc3Cl)o2)cc1` (centres undefined), the inhibition is 4%.

With `O=C(CCSc1ccccc1)N1CCOCC1`, the inhibition was 0%.

Take `COC(=O)Nc1nnc(CCc2ccccc2)s1`: the inhibition is 2%.

On to `CCOC(=O)c1ccc(N2Cc3cc(C)c(C)cc3C2)cc1O`, for which the inhibition was 2%.

Regarding `COc1ccc(S(=O)(=O)Cc2ccc(C(=O)N3CCOCC3)o2)cc1`, the inhibition is 7%.

With `CCCCN1CN(S(=O)(=O)c2cccs2)c2nc3ccccc3nc21`, the inhibition is 0%.

On to `CCOc1ccc(Cn2nnc(C(=O)Nc3ccc(OC)cc3OC)c2N)cc1`, for which the inhibition was 0%.

With `Brc1ccc(-c2csc(/N=C/N3CCOCC3)n2)cc1`, the inhibition is 3%.

`O=C(Nc1ccc(Cl)cc1C(=O)O)c1ccc2c(c1)C(=O)N(Cc1ccco1)C2=O`: the inhibition is 0%.

`CN(C)CCOC(=O)C(c1ccccc1)C1(O)CCCC1` (centres undefined): the inhibition was 5%.

On to `COc1ccc(-c2cc3nc4n(c(=O)c3s2)CCC4)cc1`, for which the inhibition is 8%.

Take `O=C(Nc1nc(-c2ccccc2)cs1)C1CCCCN1S(=O)(=O)c1ccccc1` (centres undefined): the inhibition was 1%.

`CCCCN(CCCC)CCn1cnc2c([nH]c3ccc(OC)cc32)c1=O`: the inhibition was 4%.

As to `CCOC(=O)N1CCC(NC(=O)C2CCCN2C(=O)OCc2ccccc2)CC1` (centres undefined), the inhibition is 5%.

In the case of `Cc1cc(C(=O)COC(=O)c2n[nH]c3ccccc23)c(C)n1C`, the inhibition is 0%.

Take `COc1ccc(-c2ccc(Nc3ccc(S(=O)(=O)N4CCCC4)cc3)nn2)cc1OC`: the inhibition is 11%.

`COc1ccc(CNc2nc(SCC(=O)NCc3ccco3)nc3ccccc23)cc1`: the inhibition was 10%.

As for `COc1ccc(NC(=O)CN2CCN(S(=O)(=O)c3ccc(Cl)cc3)CC2)cc1`, the inhibition was 13%.

As for `CC(C(=O)N1c2ccc(F)cc2CCC1C)N1C(=O)c2ccccc2C1=O` (centres undefined), the inhibition is 5%.

`COc1ccccc1CC(=O)Nc1ccc(OC)c(OC)c1`: the inhibition is 3%.

On to `Cc1ccc2nc3c(cc(C(=O)NCC4CCCO4)n3C)c(=O)n2c1` (centres undefined), for which the inhibition is 0%.

Regarding `Cc1cc(C)c(NC(=O)C2CSCCS2)c(C)c1` (centres undefined), the inhibition is 0%.

Take `CCN(CC)S(=O)(=O)c1ccc2c(c1)nc(SCC(=O)NC1CC1)n2-c1ccccc1OC`: the inhibition was 0%.

Consider `COc1ccc(NC(=O)N(C2CCCCC2)C2CCN(C(C)C)CC2)c(OC)c1`, for which the inhibition is 0%.

As for `CCOC(=O)Cn1c(N2CCOCC2)nc2c1c(=O)[nH]c(=O)n2C`, the inhibition was 5%.

Consider `O=C(NC1CCCCC1)c1nc2c(nnn2Cc2ccccc2Cl)c(=O)[nH]1`, for which the inhibition is 0%.

Regarding `Cc1ccc(SCCNS(=O)(=O)c2ccc(F)cc2)cc1`, the inhibition was 1%.

Regarding `Cc1ccc(C(=O)Nc2nc3c(s2)CCCC3)o1`, the inhibition was 2%.

With `COc1cccc(OCc2nc3ccccc3[nH]2)c1`, the inhibition is 0%.

`O=C(CN1CCN(C(=O)c2ccccc2)CC1)Nc1ncc(Br)cc1Br`: the inhibition was 0%.

Turning to `Cc1sc2ncn3ncnc3c2c1C`, the inhibition was 0%.

As to `Cc1nc(=S)n(-c2ccccc2)[nH]1`, the inhibition is 0%.

As to `Cc1ccc(NCc2nnc(SCC(=O)NCc3ccco3)n2CC2CCCO2)cc1Cl` (centres undefined), the inhibition is 3%.

As for `CC1(C)CC(=O)C=C(Nc2ccc(OCC(F)(F)C(F)F)cc2)C1`, the inhibition is 5%.
